# Key:
# Assay in all cases: PBM; 200 nM protein, PBS
# Conditions in all cases: dsDNA, one strand shown
# [1] = target: CRX (Homo sapiens, UniProt O43186 26-111)
# [2] = target: CRX (Homo sapiens, UniProt O43186 26-111, E42D)
# [3] = target: PITX2 (Homo sapiens, UniProt Q99697 72-157)
# [4] = target: CRX (Homo sapiens, UniProt O43186 26-111, R41L)
# [5] = target: MSX2 (Homo sapiens, UniProt P35548 130-214, R199I)
# [6] = target: MSX2 (Homo sapiens, UniProt P35548 130-214)
# [7] = target: MSX2 (Homo sapiens, UniProt P35548 130-214, F161Y)
# Sequence of MSX2 (Homo sapiens, UniProt P35548 130-214, F161Y) (P35548 130-214 F161Y): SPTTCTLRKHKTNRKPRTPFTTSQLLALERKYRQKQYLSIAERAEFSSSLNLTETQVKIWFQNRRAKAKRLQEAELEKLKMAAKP
# [8] = target: ALX3 (Homo sapiens, UniProt O95076 139-225, N203Q)
# Sequence of ALX3 (Homo sapiens, UniProt O95076 139-225, N203Q) (O95076 139-225 N203Q): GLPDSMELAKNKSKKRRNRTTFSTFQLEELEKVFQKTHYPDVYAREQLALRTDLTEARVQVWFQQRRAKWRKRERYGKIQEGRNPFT
# [9] = target: ALX3 (Homo sapiens, UniProt O95076 139-225)
# Sequence of ALX3 (Homo sapiens, UniProt O95076 139-225) (O95076 139-225): as the sequence (O95076 139-225 N203Q) above, with Q65N counted along it
# [10] = target: ALX3 (Homo sapiens, UniProt O95076 139-225, L168Q)
# Sequence of ALX3 (Homo sapiens, UniProt O95076 139-225, L168Q) (O95076 139-225 L168Q): as the sequence (O95076 139-225 N203Q) above, with L30Q, Q65N counted along it
# [11] = target: ALX3 (Homo sapiens, UniProt O95076 139-225, L168V)
# Sequence of ALX3 (Homo sapiens, UniProt O95076 139-225, L168V) (O95076 139-225 L168V): as the sequence (O95076 139-225 N203Q) above, with L30V, Q65N counted along it
# [12] = target: ALX3 (Homo sapiens, UniProt O95076 139-225, N203S)
# Sequence of ALX3 (Homo sapiens, UniProt O95076 139-225, N203S) (O95076 139-225 N203S): as the sequence (O95076 139-225 N203Q) above, with Q65S counted along it
# [13] = target: ALX1 (Homo sapiens, UniProt Q15699 118-204, L144V)
# Sequence of ALX1 (Homo sapiens, UniProt Q15699 118-204, L144V) (Q15699 118-204 L144V): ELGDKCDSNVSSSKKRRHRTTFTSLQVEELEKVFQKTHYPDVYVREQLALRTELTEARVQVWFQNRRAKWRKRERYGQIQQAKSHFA
# [14] = target: ALX1 (Homo sapiens, UniProt Q15699 118-204, L144R)
# Sequence of ALX1 (Homo sapiens, UniProt Q15699 118-204, L144R) (Q15699 118-204 L144R): as the sequence (Q15699 118-204 L144V) above, with V27R counted along it
# [15] = target: ALX1 (Homo sapiens, UniProt Q15699 118-204)
# Sequence of ALX1 (Homo sapiens, UniProt Q15699 118-204) (Q15699 118-204): as the sequence (Q15699 118-204 L144V) above, with V27L counted along it
# Sequence of CRX (Homo sapiens, UniProt O43186 26-111) (O43186 26-111): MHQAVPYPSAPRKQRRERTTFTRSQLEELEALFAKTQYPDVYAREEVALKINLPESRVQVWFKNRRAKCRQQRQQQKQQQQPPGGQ
# Sequence of CRX (Homo sapiens, UniProt O43186 26-111, R41L) (O43186 26-111 R41L): as the sequence (O43186 26-111) above, with R16L counted along it
# Sequence of CRX (Homo sapiens, UniProt O43186 26-111, E42D) (O43186 26-111 E42D): as the sequence (O43186 26-111) above, with E17D counted along it
# Sequence of MSX2 (Homo sapiens, UniProt P35548 130-214) (P35548 130-214): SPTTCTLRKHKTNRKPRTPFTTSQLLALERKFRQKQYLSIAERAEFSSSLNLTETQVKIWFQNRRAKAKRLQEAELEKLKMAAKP
# Sequence of MSX2 (Homo sapiens, UniProt P35548 130-214, R199I) (P35548 130-214 R199I): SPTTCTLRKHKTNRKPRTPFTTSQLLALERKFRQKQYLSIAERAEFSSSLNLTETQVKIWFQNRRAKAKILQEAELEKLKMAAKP
sequence,measurement,setting,value
CTGGATTA,binding signal,[1],"13.1 upbm affinity estimate (log intensity, higher = more binding, comparable within an allelic series)"
same,binding signal,[2],"13.1 upbm affinity estimate (log intensity, higher = more binding, comparable within an allelic series)"
same,binding signal,[3],"13 upbm affinity estimate (log intensity, higher = more binding, comparable within an allelic series)"
same,binding signal,[4],"12.9 upbm affinity estimate (log intensity, higher = more binding, comparable within an allelic series)"
CGGGGTGC,binding signal,[1],"8.16 upbm affinity estimate (log intensity, higher = more binding, comparable within an allelic series)"
same,binding signal,[2],"8.25 upbm affinity estimate (log intensity, higher = more binding, comparable within an allelic series)"
same,binding signal,[5],"9.55 upbm affinity estimate (log intensity, higher = more binding, comparable within an allelic series)"
same,binding signal,[6],"9.66 upbm affinity estimate (log intensity, higher = more binding, comparable within an allelic series)"
same,binding signal,[7],"9.67 upbm affinity estimate (log intensity, higher = more binding, comparable within an allelic series)"
same,binding signal,[4],"8.31 upbm affinity estimate (log intensity, higher = more binding, comparable within an allelic series)"
AGGTGCGG,binding signal,[1],"8.42 upbm affinity estimate (log intensity, higher = more binding, comparable within an allelic series)"
same,binding signal,[2],"8.46 upbm affinity estimate (log intensity, higher = more binding, comparable within an allelic series)"
same,binding signal,[8],"7.78 upbm affinity estimate (log intensity, higher = more binding, comparable within an allelic series)"
same,binding signal,[9],"7.66 upbm affinity estimate (log intensity, higher = more binding, comparable within an allelic series)"
same,binding signal,[10],"7.81 upbm affinity estimate (log intensity, higher = more binding, comparable within an allelic series)"
same,binding signal,[11],"7.75 upbm affinity estimate (log intensity, higher = more binding, comparable within an allelic series)"
same,binding signal,[4],"8.35 upbm affinity estimate (log intensity, higher = more binding, comparable within an allelic series)"
same,binding signal,[12],"7.79 upbm affinity estimate (log intensity, higher = more binding, comparable within an allelic series)"
ATAGATTA,binding signal,[1],"12.7 upbm affinity estimate (log intensity, higher = more binding, comparable within an allelic series)"
same,binding signal,[2],"12.5 upbm affinity estimate (log intensity, higher = more binding, comparable within an allelic series)"
same,binding signal,[3],"12.3 upbm affinity estimate (log intensity, higher = more binding, comparable within an allelic series)"
same,binding signal,[4],"12.3 upbm affinity estimate (log intensity, higher = more binding, comparable within an allelic series)"
CGGCTTAA,binding signal,[1],"12.9 upbm affinity estimate (log intensity, higher = more binding, comparable within an allelic series)"
same,binding signal,[2],"12.8 upbm affinity estimate (log intensity, higher = more binding, comparable within an allelic series)"
same,binding signal,[3],"12.5 upbm affinity estimate (log intensity, higher = more binding, comparable within an allelic series)"
CGGATTAA,binding signal,[1],"13.7 upbm affinity estimate (log intensity, higher = more binding, comparable within an allelic series)"
same,binding signal,[2],"13.8 upbm affinity estimate (log intensity, higher = more binding, comparable within an allelic series)"
same,binding signal,[3],"13.4 upbm affinity estimate (log intensity, higher = more binding, comparable within an allelic series)"
same,binding signal,[4],"13.7 upbm affinity estimate (log intensity, higher = more binding, comparable within an allelic series)"
AGGATTAT,binding signal,[1],"13.4 upbm affinity estimate (log intensity, higher = more binding, comparable within an allelic series)"
same,binding signal,[2],"13.5 upbm affinity estimate (log intensity, higher = more binding, comparable within an allelic series)"
same,binding signal,[3],"13.2 upbm affinity estimate (log intensity, higher = more binding, comparable within an allelic series)"
same,binding signal,[4],"13.5 upbm affinity estimate (log intensity, higher = more binding, comparable within an allelic series)"
AGTTTATC,binding signal,[1],"10.5 upbm affinity estimate (log intensity, higher = more binding, comparable within an allelic series)"
same,binding signal,[2],"10.3 upbm affinity estimate (log intensity, higher = more binding, comparable within an allelic series)"
same,binding signal,[13],"7.91 upbm affinity estimate (log intensity, higher = more binding, comparable within an allelic series)"
same,binding signal,[14],"8.01 upbm affinity estimate (log intensity, higher = more binding, comparable within an allelic series)"
same,binding signal,[4],"10.2 upbm affinity estimate (log intensity, higher = more binding, comparable within an allelic series)"
same,binding signal,[15],"8.04 upbm affinity estimate (log intensity, higher = more binding, comparable within an allelic series)"
AGATTAAT,binding signal,[1],"12.9 upbm affinity estimate (log intensity, higher = more binding, comparable within an allelic series)"
same,binding signal,[2],"12.9 upbm affinity estimate (log intensity, higher = more binding, comparable within an allelic series)"
same,binding signal,[3],"12.6 upbm affinity estimate (log intensity, higher = more binding, comparable within an allelic series)"
same,binding signal,[4],"12.5 upbm affinity estimate (log intensity, higher = more binding, comparable within an allelic series)"
GGGGCTTA,binding signal,[1],"12.8 upbm affinity estimate (log intensity, higher = more binding, comparable within an allelic series)"
same,binding signal,[2],"12.7 upbm affinity estimate (log intensity, higher = more binding, comparable within an allelic series)"
same,binding signal,[3],"12.4 upbm affinity estimate (log intensity, higher = more binding, comparable within an allelic series)"
GGATTATA,binding signal,[1],"13.5 upbm affinity estimate (log intensity, higher = more binding, comparable within an allelic series)"
same,binding signal,[2],"13.6 upbm affinity estimate (log intensity, higher = more binding, comparable within an allelic series)"
same,binding signal,[3],"13.2 upbm affinity estimate (log intensity, higher = more binding, comparable within an allelic series)"
same,binding signal,[4],"13.7 upbm affinity estimate (log intensity, higher = more binding, comparable within an allelic series)"
CTAATCCA,binding signal,[1],"13.3 upbm affinity estimate (log intensity, higher = more binding, comparable within an allelic series)"
same,binding signal,[2],"13.3 upbm affinity estimate (log intensity, higher = more binding, comparable within an allelic series)"
same,binding signal,[3],"13.2 upbm affinity estimate (log intensity, higher = more binding, comparable within an allelic series)"
same,binding signal,[4],"13 upbm affinity estimate (log intensity, higher = more binding, comparable within an allelic series)"
GAAGATTA,binding signal,[1],"12.8 upbm affinity estimate (log intensity, higher = more binding, comparable within an allelic series)"
same,binding signal,[2],"12.8 upbm affinity estimate (log intensity, higher = more binding, comparable within an allelic series)"
same,binding signal,[3],"12.4 upbm affinity estimate (log intensity, higher = more binding, comparable within an allelic series)"
same,binding signal,[4],"12.5 upbm affinity estimate (log intensity, higher = more binding, comparable within an allelic series)"
CTAATCCC,binding signal,[1],"13.5 upbm affinity estimate (log intensity, higher = more binding, comparable within an allelic series)"
same,binding signal,[2],"13.6 upbm affinity estimate (log intensity, higher = more binding, comparable within an allelic series)"
same,binding signal,[3],"13.4 upbm affinity estimate (log intensity, higher = more binding, comparable within an allelic series)"
same,binding signal,[4],"13.4 upbm affinity estimate (log intensity, higher = more binding, comparable within an allelic series)"

# From paper PMC11006913
